Drawing on PubChem BioAssay (NCI), this text covers growth for 32 compounds.

SMILES strings stand for the structures. Where “and” joins values, the source holds several entries; their conditions need not be identical. Equal values may be shown once. This is part of a sample that, as a whole, favours compounds with a hit. Of some 83,000 tested, about 20% had one in any assay.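 A percent growth of 40 corresponds to 60% growth inhibition; 0 means no net growth; -100 means all cells died. Active threshold: below 10.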 Values without a mark were called inactive. Calls of active or inactive are those of the source. Where a SMILES comes first, the peptide text is derived from it. The star is where a group is joined. Trt = c1ccc(C(c2ccccc2)(c2ccccc2)*)cc1; Cbz = O=C(OCc1ccccc1)*

For the first test, the system named is OVCAR-8 ovarian. In words: NCI-60 one-dose screen, 48 h (100 = growth as untreated, 0 = no growth, -100 = all killed). As to conditions: 10 µM unless noted.
Regarding `COc1cc(/C=C/C(C)=O)ccc1O`, the growth is 104% and 105%.

In the case of `CC(C)(C)CC(C)(C)c1ccc(OCCSC(=N)N)cc1`, the growth is 56.2%.

For the compound `COc1ccc(N=N/N=c2\sc3cc(OC)ccc3n2C)cc1`, the growth is 75.1%.

Turning to `O=C(Oc1cccc2cccnc12)c1ccccc1`, the growth is 84.9% and 98.6%.

On to `S=C(NCCNC(=S)[S][Sn]([c]1ccccc1)([c]1ccccc1)[c]1ccccc1)[S][Sn]([c]1ccccc1)([c]1ccccc1)[c]1ccccc1`, for which the growth is -99.2% (active).

For the compound `C[N+](C)=c1ccc2nc3c(cc(NCCCNc4cc5oc6cc(=[N+](C)C)ccc-6nc5c5ccccc45)c4ccccc43)oc-2c1`, the growth was -5.6% (active).

Consider `C[n+]1c(/C=C/c2ccc([N+](=O)[O-])cc2)ccc2ccccc21`, for which the growth is 91.3%.

`CCC(CCCN(CC)CCc1ccccc1)OC(=O)c1cc(OC)c(OC)c(OC)c1` (centres undefined): the growth is 92.2%.

Take `O=C(/C=C\c1ccccc1)N1c2ccccc2CC1c1c[nH]c2ccccc12` (centres undefined): the growth is 81%.

For `OC(CNc1ccnc2cc(Cl)ccc12)CNc1ccnc2cc(Cl)ccc12`, the growth is 52.5%.

In the case of `COC(=O)c1nc(=S)[nH]c(C(=O)OC)c1C(=O)c1ccccn1`, the growth was 20.6%.

With `Cc1ccc(N=C=C(c2ccccc2)c2ccccc2)cc1`, the growth is 70%.

`NC(=S)N/N=C/c1ccc(Cl)s1`: the growth was 106%.

As to `O=[N+]([O-])c1ccc2c(N=Nc3ccc4ccccc4c3O)c(O)cc(S(=O)(=O)O)c2c1`, the growth is 70.5%.

With `CC(=Nc1ccc(N(C)C)cc1)c1ccccc1`, the growth was 25.7%.

Take `O=[N+]([O-])c1ccc(N=Nc2ccc(O)cc2O)cc1`: the growth is 61.9%.

As to `CCC(CC)COC(=O)c1ccc(O)c(O)c1`, the growth is 59.9%.

On to `CCC(c1cccc(O)c1)C(CC)c1cccc(O)c1` (centres undefined), for which the growth is 85.6%.

For `COC(=O)C(CSC(c1ccccc1)(c1ccccc1)c1ccccc1)NC(=O)C(CC(N)=O)NC(=O)OCc1ccccc1` (stereo not drawn) (Cbz-Asn-Cys(Trt)-OMe; configuration not given here), the growth was 13.1%.

For `CCC(=O)Sc1ccccc1C(=O)Nc1ccc(Cl)cc1`, the growth was 78.8%.

Consider `Nc1ncnc2c1ncn2C1OC(CO)C(O)C1O` (centres undefined), for which the growth was 93.5% and 56% and 105%.

In the case of `Cc1ccc2c(ccc3c[n+]4c5ccccc5ccc4n32)c1`, the growth was 3.22% (active).

Turning to `O=C(Nc1ccc(F)cc1)ON=C1CCCCC1`, the growth is 106% [100 µM].

Take `CC1=CC(O)C2CC1C2(C)C` (centres undefined): the growth was 105% and 104%.

Take `O=C(CC1(O)C(=O)Nc2c(Cl)ccc(Cl)c21)c1ccc(Cl)cc1Cl` (centres undefined): the growth is 107%.

Take `O=C1N[C@H]2[C@H](CS[C@H]2CCCCC(=O)N(CCP(c2ccccc2)c2ccccc2)CCP(c2ccccc2)c2ccccc2)N1`: the growth was 95.1%.

`C=C(Cl)C(=NC(C)(C)C)Nc1ccccc1C`: the growth was 89.2%.

As to `Cc1ccnc(NC(c2ccccc2)c2ccc3cccnc3c2O)c1` (centres undefined), the growth is 28.1%.

Regarding `Cc1cc2nc(CS)[nH]c2cc1C`, the growth is 96.5%.

As to `O=C(O)C1C2CC3C(OC(=O)C31)C2Br` (centres undefined), the growth was 97.8% and 100%.

Regarding `Cc1ccnc2c1ccc1c(C)ccnc12`, the growth is 12.1%.

As to `COc1ccccc1/C=C\C(=O)c1ccccc1`, the growth was 75.8%.

The next test has as its system OVCAR-5 ovarian. The test is described as above. As to conditions: 10 µM unless noted.
On to `COc1cc(/C=C/C(C)=O)ccc1O`, for which the growth is 92.3% and 102%.

Turning to `CC(C)(C)CC(C)(C)c1ccc(OCCSC(=N)N)cc1`, the growth was 79.3%.

Regarding `COc1ccc(N=N/N=c2\sc3cc(OC)ccc3n2C)cc1`, the growth is 98.6%.

Turning to `O=C(Oc1cccc2cccnc12)c1ccccc1`, the growth is 105% and 107%.

As for `S=C(NCCNC(=S)[S][Sn]([c]1ccccc1)([c]1ccccc1)[c]1ccccc1)[S][Sn]([c]1ccccc1)([c]1ccccc1)[c]1ccccc1`, the growth is -93.6% (active).

With `C[N+](C)=c1ccc2nc3c(cc(NCCCNc4cc5oc6cc(=[N+](C)C)ccc-6nc5c5ccccc45)c4ccccc43)oc-2c1`, the growth is 68.5%.

In the case of `C[n+]1c(/C=C/c2ccc([N+](=O)[O-])cc2)ccc2ccccc21`, the growth was 112%.

With `CCC(CCCN(CC)CCc1ccccc1)OC(=O)c1cc(OC)c(OC)c(OC)c1` (centres undefined), the growth is 84.8%.

Consider `O=C(/C=C\c1ccccc1)N1c2ccccc2CC1c1c[nH]c2ccccc12` (centres undefined), for which the growth is 76.8%.

As to `OC(CNc1ccnc2cc(Cl)ccc12)CNc1ccnc2cc(Cl)ccc12`, the growth was 79.5%.

For the compound `COC(=O)c1nc(=S)[nH]c(C(=O)OC)c1C(=O)c1ccccn1`, the growth was 57.9%.

As to `Cc1ccc(N=C=C(c2ccccc2)c2ccccc2)cc1`, the growth was 113%.

With `NC(=S)N/N=C/c1ccc(Cl)s1`, the growth is 111%.

As to `O=[N+]([O-])c1ccc2c(N=Nc3ccc4ccccc4c3O)c(O)cc(S(=O)(=O)O)c2c1`, the growth is 106%.

`CC(=Nc1ccc(N(C)C)cc1)c1ccccc1`: the growth was 106%.

With `O=[N+]([O-])c1ccc(N=Nc2ccc(O)cc2O)cc1`, the growth was 107%.

As for `CCC(CC)COC(=O)c1ccc(O)c(O)c1`, the growth is 91.3%.

In the case of `CCC(c1cccc(O)c1)C(CC)c1cccc(O)c1` (centres undefined), the growth was 96.3%.

Turning to `COC(=O)C(CSC(c1ccccc1)(c1ccccc1)c1ccccc1)NC(=O)C(CC(N)=O)NC(=O)OCc1ccccc1` (stereo not drawn) (Cbz-Asn-Cys(Trt)-OMe; configuration not given here), the growth is 67%.

In the case of `CCC(=O)Sc1ccccc1C(=O)Nc1ccc(Cl)cc1`, the growth was 110%.

In the case of `Nc1ncnc2c1ncn2C1OC(CO)C(O)C1O` (centres undefined), the growth was 122% and 127%.

Consider `Cc1ccc2c(ccc3c[n+]4c5ccccc5ccc4n32)c1`, for which the growth was 47.6%.

`O=C(Nc1ccc(F)cc1)ON=C1CCCCC1`: the growth is 97.9% [100 µM].

In the case of `CC1=CC(O)C2CC1C2(C)C` (centres undefined), the growth was 104% and 110%.

Consider `O=C(CC1(O)C(=O)Nc2c(Cl)ccc(Cl)c21)c1ccc(Cl)cc1Cl` (centres undefined), for which the growth was 110%.

On to `O=C1N[C@H]2[C@H](CS[C@H]2CCCCC(=O)N(CCP(c2ccccc2)c2ccccc2)CCP(c2ccccc2)c2ccccc2)N1`, for which the growth was 95.2%.

`C=C(Cl)C(=NC(C)(C)C)Nc1ccccc1C`: the growth was 114%.

Consider `Cc1ccnc(NC(c2ccccc2)c2ccc3cccnc3c2O)c1` (centres undefined), for which the growth was 69.9%.

Turning to `Cc1cc2nc(CS)[nH]c2cc1C`, the growth was 96.8%.

As to `O=C(O)C1C2CC3C(OC(=O)C31)C2Br` (centres undefined), the growth is 103% and 100%.

With `Cc1ccnc2c1ccc1c(C)ccnc12`, the growth is 48.8%.

`COc1ccccc1/C=C\C(=O)c1ccccc1`: the growth is 84%.
